Dicer processing – blocks human Dicer maturation of pre-miR-21; cat-ELCCA pre-miR-21 Dicer processing, chemiluminescence; hits give high values; 47,000 compounds, 6% hits; Q9UPY3; z-score at 25 µM; AID 1347074; in the data active = z-score above about 3, passing the limit was not always enough;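 also: plate controls were vehicle for no effect and no enzyme for full effect; higher signal means more uncleaved substrate so more Dicer inhibition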
Starred values were filed as active, the others as inactive. This is one part of a sample in which hits are shown more often than they occur.

SMILES	Dicer processing
Clc1snnc1COc1ccc2c(c1)OCO2	-0.27
CCCCCCCC1C(=O)N(C(=O)c2ccc(Cl)cc2)N=C1C (stereo not given)	-1
O=C(CS(=O)(=O)Cc1cccc(C(F)(F)F)c1)N/N=C/C=C/c1ccccc1	-2.2
CC1=CC(C)(C)N(S(=O)(=O)c2ccc(F)cc2)c2ccc(C)cc21	-0.75
Cc1c(O)nc(SCC(=O)N2CCc3ccccc32)n(-c2ccccc2)c1=O	0.01
O=C(Nc1ccc(F)c(Cl)c1)c1cc2n(n1)C(C(F)(F)F)CC(c1cccs1)N2 (stereo not given)	-0.44
Cc1c(C(=S)Nc2ccccc2)sc2ccccc12	0.92
Oc1ccc(-c2csc(Nc3ccccn3)n2)cc1	0.3
COc1cc(Sc2ccc(Cl)cc2)ccc1[N+](=O)[O-]	-0.52
CC(=O)c1ccc(NC(=O)CN2CCCc3cc(C)ccc32)cc1	1.7
Cc1cc(S(=O)(=O)Nc2ccccc2C(=O)NCC2CC2)c(Cl)cc1Cl	0.91
Cc1ccc(Nc2nc(-c3ccc(F)c(F)c3)cs2)c(C)c1	-0.38
Cn1c(=O)c2[nH]c(-c3ccnc4ccccc34)nc2n(C)c1=O	-1.8
O=[N+]([O-])/C=C/c1cc(Br)cs1	-0.07
Cc1sc(-c2ccc(Cl)cc2)nc1CC(=O)NN	-0.99
COCCOC(=O)C1=C(C)NC2=C(C(=O)CCC2)C1c1ccc(C)s1 (stereo not given)	1
CCOC(=O)c1cc(CC)sc1NC(=S)Nc1ccccc1C(F)(F)F	-0.97
CC1=C(C(=O)OC(C)C)C(c2cccc(O)c2)n2c(nc3ccccc32)N1 (stereo not given)	2.4
Fc1ccc(Cc2cnc(Nc3ccc(F)cc3)s2)cc1	0.63
COC(=O)c1c(N)oc2c(-c3ccc(C)cc3)c3c(C(=O)OC)c(N)oc3cc12	3.8*
CN(NC(=O)c1ccccc1Cl)c1cccc(F)c1C#N	-0.07
CCOCCOC(=O)COc1ccc2c(=O)c(Oc3cc(C)ccc3C)coc2c1	3.4*
Cc1ccc(-c2nn(C)c(=O)c3ccccc23)cc1S(=O)(=O)NC(C)c1ccccc1 (stereo not given)	-0.9
Cc1ccc(OCCCCc2c(C)n[nH]c2C)cc1C	-1.2
Cc1cc(C)c(C#N)c(Nc2ccccc2C)n1	0.71
SMILES	Dicer processing
COc1ccccc1N1CCN(C(=O)C(C)Oc2ccnc3c(C)ccc(C)c23)CC1 (stereo not given)	3.6*
Cc1ccc(C)c(S(=O)(=O)N(C(=O)c2cccnc2)c2ccc3oc(=O)sc3c2)c1	13
CSc1sc(-c2ccnc(SCc3c(Cl)cccc3Cl)n2)c2c1C(=O)CCC2	3.5*
COc1ccccc1C1Nc2ccccc2NC2=C1C(=O)CC(c1cccs1)C2 (stereo not given)	0.08
O=C1c2cccc3cccc(c23)C(=O)N1CCNCCN1C(=O)c2cccc3cccc(c23)C1=O	1.2
O=C1C2ON(c3ccccc3)C(c3ccco3)C2C(=O)N1Cc1ccccc1 (stereo not given)	4.1*
O=S(=O)(c1ccc(-c2nc(-c3ccc(Cl)cc3)cs2)cc1)N1CCOCC1	1.4
CC(C)(O)C#Cc1ccc(/C=N/Nc2c(Cl)cc(Cl)cc2Cl)cc1	2.5
COc1cccc(C2CC(C(F)(F)F)n3ncc(C(=O)O)c3N2)c1 (stereo not given)	-0.84
COc1ccc2c(c1)-c1c(sn(-c3ccccc3OC)c1=S)C(C)(C)N2	6.6*
CCOC(=O)c1cc(C)n(-c2cccc(F)c2C#N)n1	-0.75
CCOC(=O)c1sc2c(c1O)c(=O)n(-c1ccccc1)c(=S)n2-c1ccccc1	-0.09
CCN(CC)CCn1c(=O)c(Cc2ccc(OC)cc2)nc2ccccc21	-1.2
Cc1cccc(Cl)c1NC(=O)CC#N	3.9*
COCCN1C(=O)C(=O)/C(=C(\O)c2ccc(C)cc2)C12C(=O)N(C)c1ccccc12 (stereo not given)	-0.78
Cc1nnc(NC(=O)CSc2nnc3c(n2)[nH]c2ccccc23)s1	1.6
COc1ccccc1Oc1ccc(NC(=O)c2cc3cc(Br)ccc3o2)cn1	2.3
O=C(NC(=S)Nc1c(Cl)cccc1Cl)c1cccc([N+](=O)[O-])c1	0.71
Cc1csc2sc(-c3ccn[nH]3)c(C)c12	3.5*
CCOc1ccc(C2C(C(=O)c3ccc(C)o3)=C(O)C(=O)N2Cc2cccnc2)cc1OC (stereo not given)	-1.4
Cc1nc2ccccc2c(C(=O)O)c1O	-2.3
CC12CCC(C(=O)O)(OC1=O)C2(C)C (stereo not given)	0.65
CC(C)(C)c1ccc(-c2nc(-c3cccnc3)no2)cc1	0.2
O=C(Nc1cnc2ccccc2c1)c1ccncc1	3.1*
FC(F)(F)c1nnc(Nc2ccc(Cl)cc2)s1	7.3*
SMILES	Dicer processing
CCOc1ccc(-c2nc(C#N)c(NCc3ccc(C)cc3)o2)cc1	0.27
CC(=O)CSc1nc2sc3c(c2c(=O)n1-c1ccccc1)CCC(C)C3 (stereo not given)	0.26
COc1cccc2c1OC(c1cccnc1)N1N=C(c3cc(Cl)ccc3O)CC21 (stereo not given)	1.1
C=CCn1c(NCc2ccccc2O)nc2ccccc21	0.92
O=C(Nc1ccc(S(=O)(=O)Nc2ncccn2)cc1)c1cc2ccccc2o1	0.46
O=S1(=O)CC(O)C(S(=O)(=O)Cc2ccc(Cl)cc2)C1 (stereo not given)	0.55
COCCCN=C1NC(=O)C(CC(=O)Nc2ccccc2Cl)S1 (stereo not given)	3.1*
O=C(O)c1c[nH]c2ccc(OC(F)(F)F)cc2c1=O	0.33
COCc1[nH]nc2c1C(c1ccc(C(C)C)cc1)C(C#N)=C(N)O2 (stereo not given)	-5
CC1=C(C#N)C(c2ccc(N(C)C)cc2)C2=C(CC(c3ccc(Cl)cc3)CC2=O)N1 (stereo not given)	1.6
CCCCNC(=O)c1cc2cccc([N+](=O)[O-])c2[nH]1	1.1
OCCSc1nc2ccccc2n1Cc1ccccc1	-0.6
CCOC(=O)c1cc(C(=O)OCC)c(C)nc1C	0.46
COCCNC(=O)c1cnn2c1NC(c1ccc(Br)cc1)CC2C(F)(F)F (stereo not given)	4.3*
O=C(Nc1c(-c2ccccc2)nc2ccccn12)c1ccco1	4.9*
Cc1cc2nc(NCCCO)[nH]c2cc1C	-0.28
Cn1c(=O)c2c(nc(NCCO)n2CC(O)COc2ccccc2)n(C)c1=O (stereo not given)	-1.6
C/C(=N\Nc1ncn[nH]1)c1ccc(Cl)c(Cl)c1	0.68
O=c1cc(-c2ccccc2)nc2scc(-c3ccccc3)n12	0.34
CCc1c(C)[nH]c(C(=O)OC(C)(C)C)c1C	-0.29
COc1ccc(-c2cc(=O)c3ccccc3o2)cc1	0.02
NC(=O)c1c(NC(=O)c2ccc(F)cc2)sc2c1CCCC2	-0.42
CCCN1C(=O)C2(/C(=C(/O)c3ccc(C)cc3)C(=O)C(=O)N2CC2CCCO2)c2ccccc21 (stereo not given)	0.78
O=c1sc2ccccc2n1CCCOc1ccccc1Cl	0.52
COC(=O)c1sccc1Oc1ccc(Cl)cc1N1C(=O)CCC1=O	1.5
SMILES	Dicer processing
NN/C(N)=N/C(N)=Nc1ccc(F)cc1	3*
CC(C)(C)SC(=S)SCC(=O)c1cc2ccccc2o1	-1.9
c1ccc(-n2ncnc2-c2ccc3c(c2)OCO3)cc1	-2.3
C#CCOc1ccc(C2C3=C(CC(C)(C)CC3=O)NC3=C2C(=O)CC(C)(C)C3)cc1	-1.7
O=C1CC(=O)c2c(Cl)c(Cl)c(Cl)c(Cl)c21	4.5
Cc1n[nH]c(C)c1N=Nc1cc(Cl)cc(Cl)c1	-0.41
Cn1c2ccccc2n2nc(CCC(=O)O)c(=O)nc12	2.1
CN(C)/C=N/c1c(C#N)nnn1-c1cc(Cl)cc(Cl)c1	-0.81
